Many of the other results were omitted from the sample, so hits are more common in it than they were.
CBX7 AlphaScr – blocks human CBX7 binding to H3K27me3 peptide; O95931; AlphaScreen His6-CBX7 / biotin-H3K27me3 peptide binding; hits give low values; normalised signal (fraction of DMSO) (test concentration not listed); hit rate 1.1% among 66,000; in the data active = normalised signal below about 0.5
Target sequence (O95931 whole entry, looked up): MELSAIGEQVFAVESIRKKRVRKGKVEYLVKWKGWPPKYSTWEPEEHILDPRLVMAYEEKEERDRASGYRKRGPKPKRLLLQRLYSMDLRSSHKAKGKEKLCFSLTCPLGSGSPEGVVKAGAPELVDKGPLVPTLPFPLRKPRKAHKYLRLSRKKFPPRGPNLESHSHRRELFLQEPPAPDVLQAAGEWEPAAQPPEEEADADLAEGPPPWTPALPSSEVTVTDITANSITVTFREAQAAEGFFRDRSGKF
* hit, by the source's call; ! = not confirmed by another sample.

SMILES	CBX7 AlphaScr
COc1cc(NS(=O)(=O)c2ccc(NC(=O)c3cccc(Br)c3)cc2)nc(OC)n1	1.3
O=C(NC1CC1)c1ccc2c(c1)N(Cc1ccc(F)cc1)CCS2	0.96
N#Cc1nc(COc2ccccc2)oc1N1CCCCCC1	0.46*
Cc1ccc(-c2nn(CC(=O)N3CCC(Cc4ccccc4)CC3)c(=O)c3ccccc23)cc1	0.97
Cc1ccc(Cn2cc(CCC(=O)NCc3ccccc3)c3ccccc32)cc1	0.94
Cc1ccc(OCCn2cnc3cc(C)c(C)cc32)cc1	0.77
O=C(C1CCC(=O)N1C1CCCC1)N1CCN(c2ccc(F)cc2)CC1 (stereo unspecified)	1.1
Cc1ccc2c(c1)-c1c(cnn1CC(=O)N1CCCCC1C)CO2 (stereo unspecified)	1
CC(C)(C)c1ccc2c(c1)N(CC(=O)NCc1cccs1)C(=O)CO2	0.19*
CCc1ccc(N(CC)C(=O)Cn2ncc3c2-c2cc(C)ccc2OC3)cc1	1
Cc1ccccc1Nc1c(-c2ccccn2)nc2cccc(C)n12	0.24*
O=C(Nc1ccccc1-c1nc2ccccc2s1)c1ccccc1	1
Cc1nc(Nc2cccc(C(F)(F)F)c2)c2c(C)c(C)sc2n1	0.45*
COc1ccc(-c2csc(Nc3ccc4c(c3)OCO4)n2)cc1F	0.48*!
COc1ccccc1N1CCN(Cc2cc(Cl)c3cccnc3c2O)CC1	0.00087*
CC(C)c1ccc2oc(-c3ccc(NC(=O)c4ccccc4F)cc3)nc2c1	1
Oc1ccc(-c2nc(-c3ccccc3)c(-c3ccccc3)[nH]2)cc1	0.42*!
N#Cc1c(-c2ccc(F)cc2)c(C#N)c(=O)n(N)c1N	0.16*
O=C(Nc1nnc(CCc2ccccc2)s1)c1cccc([N+](=O)[O-])c1	0.97
Cc1ccccc1NC(=O)c1ccc(S(=O)(=O)N2CCCCC2)cc1	0.96
CCOC(=O)C1CCCN(C(=O)c2cc3c(-c4ccccc4F)nn(C)c3s2)C1 (stereo unspecified)	0.98
O=C(CN1CCCCC1)Nc1c2c(nc3c1CCC3)CCCC2	0.45*
COc1cc(/C=C/c2cc(C(F)(F)F)[nH]c(=O)n2)ccc1OCc1ccccc1F	1
CCOc1ccc(-c2cc(C(=O)NCc3ccc(OC)cc3)c3ccccc3n2)cc1	1.1
CN1CCN(C(C(=O)NC2CCCCC2)c2ccc(Cl)cc2)CC1 (stereo unspecified)	1
SMILES	CBX7 AlphaScr
Cc1ccc(-c2noc(CCC(=O)NCc3cccs3)n2)cc1	1
Cc1cc(N2CCN(c3ncccn3)CC2)nc2ccc(NC(=O)C3CCC(C)CC3)cc12 (stereo unspecified)	1.1
CCOc1ccc(S(=O)(=O)c2cn(Cc3ccccc3F)c3ccc(OCC)cc3c2=O)cc1	0.95
O=C1CN(C(=O)COc2ccccc2)C(c2ccccc2)c2cc(Cl)ccc2N1 (stereo unspecified)	0.76
Cc1ccc(C)c(NC(=O)CSc2nccn2-c2cccc(Cl)c2)c1	0.93
Cc1cccc(NC(=O)CSc2nnc(CNC(=O)c3c(F)cccc3Cl)o2)c1	1.1
CC1CCN(Cc2cc(Cn3ccnc3)c3cccnc3c2O)CC1	0.0061*
CCOC(=O)c1cnc2cc(C(F)(F)F)ccc2c1Nc1ccc(OCC)cc1	0.72
O=C(Nc1ncn[nH]1)c1ccccc1O	0.17*
COc1ccc(-c2cn(-c3ccc(F)cc3)c(SCC(=O)Nc3cc(F)ccc3F)n2)cc1OC	0.88
Cc1ccc(-c2cc(C(=O)Nc3ccccc3C)c3ccccc3n2)cc1	1
COc1ccc(OC)c(CNC(=O)CCCc2cn(C)c3ccccc23)c1	0.46*
COc1ccc(S(=O)(=O)N(C)CCc2ccccn2)cc1	0.94
CCc1ccc(NC(=O)C2CCN(S(=O)(=O)c3cccnc3)CC2)cc1	1.1
Cc1ccc(S(=O)(=O)c2nc(Cc3ccccc3)oc2NCc2ccccc2)cc1	0.91
COc1ccc2[nH]c(C)c(CCNCC(C)Cc3ccc4c(c3)OCO4)c2c1 (stereo unspecified)	0.34*
CCOc1ccc(Nc2nc(-c3sc(NC(=O)c4ccccc4)nc3C)cs2)cc1	0.42*
COc1ccc(-c2nc3cc(C)c(Cl)cc3nc2-c2ccc(OC)cc2)cc1	2.3
COc1ccc(-c2cn(-c3ccc(F)cc3)c(SCC(=O)Nc3cccc(Cl)c3)n2)cc1OC	0.6
COCc1cc(CN2CCC(C)CC2)c(O)c2ncccc12	0.0039*
CCCCOc1cccc(C(=O)Nc2ccc3oc(-c4ccc(F)cc4)nc3c2)c1	1.1
NC(=O)C1CCN(CC(=O)Nc2c3c(nc4ccccc24)CCC3)CC1	1.3
Fc1ccccc1-c1nc(-c2ccccc2)c(-c2ccc(Sc3ccccc3)cc2)[nH]1	0.69
CCOC(=O)c1cnc2c(C)cccc2c1Nc1ccc(C)c(C)c1	1.5
COc1cc(-c2nnc(SCCCCOc3ccccc3)o2)cc(OC)c1OC	1
SMILES	CBX7 AlphaScr
CCCNC(=O)c1cc(=O)n(Cc2cccc(Cl)c2)c2ccccc12	0.95
COc1ccc(CNc2oc(COc3cccc(C)c3)nc2C#N)cc1	0.67
CC(C(=O)NCc1ccc2c(c1)OCO2)n1ncc2ccccc21 (stereo unspecified)	0.86
CCc1ccc2oc(-c3cccc(NC(=O)c4ccc(F)cc4)c3)nc2c1	1
Cc1ccc(Cl)c(OCC(O)Cn2cnc3ccccc32)c1 (stereo unspecified)	0.68
Cc1ccccc1Nc1c(-c2ccccn2)nc2ccc(Br)cn12	0.92
Clc1ccc(-c2cnc(-c3ccncc3)o2)cc1	1.1
CCOc1ccc(NC(=O)Cn2cc(S(=O)(=O)c3ccccc3)c(=O)c3cc(Cl)ccc32)cc1	0.99
CCOC(=O)c1cnc2c(OC)cccc2c1N1CCN(c2ccccc2)CC1	0.56
Cc1ccc(Nc2c(-c3cccnc3)nc3cc(C)ccn23)cc1	0.91
Cc1cccc(Cc2c(C)nc3c(C(=O)NC4CCCCC4)cnn3c2C)c1	0.95
Cc1ccc(C2NC(C(=O)O)Cc3c2[nH]c2ccccc32)cc1 (stereo unspecified)	1
CCCNC(=O)Cn1cnc2sc(C(=O)Nc3ccc(Br)cc3C)c(C)c2c1=O	1
CCCOc1ccc(-c2ccc(-c3noc(C4CCC(CCC)CC4)n3)cc2)cc1 (stereo unspecified)	1.2
O=C1c2ccc([N+](=O)[O-])cc2C(=O)N1c1ccc2nc(-c3ccccc3)[nH]c2c1	1.1
c1ccc(-c2nc(-c3c[nH]c4ccccc34)[nH]c2-c2ccccc2)cc1	0.8
COCCN(CCOC)S(=O)(=O)c1ccc(C(=O)Nc2nnc(-c3ccccc3Cl)o2)cc1	0.27*
CC1CCCN(C(C(=O)NC2CCCCC2)c2ccc(Cl)cc2)C1 (stereo unspecified)	0.9
Cc1ccc2[nH]c3c(c2c1)CCCC3NCc1ccc(Cl)cc1 (stereo unspecified)	0.49*
CCc1nnc(NS(=O)(=O)c2ccc(NC(=O)CCc3ccccc3)cc2)s1	1.4
COC(=O)c1nnn(-c2nonc2N)c1CSc1nc2ccccc2o1	1
COc1ccc(CCNC(=O)Cn2cnc3sc4c(c3c2=O)CCCC4)cc1OC	1
CC(=O)Nc1nc(C)c(-c2csc(Nc3ccccc3)n2)s1	0.51
Cc1cccc(OCc2nc(C#N)c(NCCN(C)C)o2)c1	1
COC(=O)c1ccc(C(=O)NCCc2c(C)[nH]c3ccc(OC)cc23)cc1	0.95
SMILES	CBX7 AlphaScr
CCOc1ccc(-c2cnc3ccccc3n2)cc1	1.2
CC(=O)NC(CCS(C)(=O)=O)C(=O)Nc1ccc(Br)c(C)c1 (stereo unspecified)	1
Cc1nc2sc(C(c3cccs3)N3CCCCC3)c(O)n2n1 (stereo unspecified)	1
C=CCNC(=O)c1cc(-c2ccccc2OC)on1	0.97
O=C(CN1CCN(Cc2ccccc2F)C1=O)NCCc1ccccc1	0.94
COc1cccc(-c2nn(C)c3sc(C(=O)NCC4(c5ccccc5)CCCC4)cc23)c1	1
